In PubChem BioAssay (NCI):
The panel holds about 83,000 compounds, 20% with a hit somewhere; the sample as a whole holds those more often.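 Interpretation: 100, growth as untreated; towards 0, rising growth inhibition; 0, no net growth; 0 to -100, cell death. Compounds scoring below 10 were considered active.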 The source made the active and inactive calls.

Key:
Test in all cases: NCI-60 one-dose screen, 48 h (100 = growth as untreated, 0 = no growth, -100 = all killed)
Conditions in all cases: 10 µM
HCT-15 colon = system: HCT-15 colon
HT29 colon = system: HT29 colon
SNB-75 CNS = system: SNB-75 CNS
SNB-19 CNS = system: SNB-19 CNS
U251 CNS = system: U251 CNS
SK-MEL-5 melanoma = system: SK-MEL-5 melanoma
UACC-62 melanoma = system: UACC-62 melanoma
SK-MEL-28 melanoma = system: SK-MEL-28 melanoma
LOX IMVI melanoma = system: LOX IMVI melanoma
PC-3 prostate = system: PC-3 prostate

Measured: growth

COc1cc(/C=C/C(=O)c2cc(OC)c(OC)c(OC)c2)ccc1Oc1nc(Nc2ccc(F)cc2)nc(N(C)C)n1
active: HCT-15 colon -40.3% | HT29 colon -50.9% | SNB-75 CNS -64.8% | SNB-19 CNS -46.7% | U251 CNS -72.9% | SK-MEL-5 melanoma -76.2% | UACC-62 melanoma -80.7% | SK-MEL-28 melanoma -72.1%

Cc1cc(C)nc(/N=C(\N)Nc2ccc(S(=O)(=O)Nc3nc(C)cc(C)n3)cc2)n1
inactive: HCT-15 colon 104% | HT29 colon 116% | SNB-75 CNS 78% | SNB-19 CNS 102% | U251 CNS 106% | SK-MEL-5 melanoma 102% | UACC-62 melanoma 100% | LOX IMVI melanoma 98.6% | SK-MEL-28 melanoma 106%

OCCCNc1oc(-c2ccccc2)nc1[P+](c1ccccc1)(c1ccccc1)c1ccccc1
inactive: HCT-15 colon 45.9% | U251 CNS 13.7%
active: HT29 colon 6.51% | SNB-75 CNS -2.93% | SNB-19 CNS 4.56% | SK-MEL-5 melanoma -100% | UACC-62 melanoma -70.2% | LOX IMVI melanoma -16.6% | SK-MEL-28 melanoma 7.68%

Cc1ccc(/C(N)=N/c2sc(-c3ccccc3)nc2-c2ccccc2)cc1
inactive: HCT-15 colon 46.1% | HT29 colon 50.6% | SNB-75 CNS 82.4% | SNB-19 CNS 97.3% | U251 CNS 75.1% | UACC-62 melanoma 74.6% | SK-MEL-28 melanoma 81.5%

COc1cc(C2CC(c3ccc(C)cc3)=Nc3c(N)nc(N)nc3N2)ccc1Oc1nc(Nc2ccc(F)cc2)nc(N(C)C)n1 (centres undefined)
inactive: HCT-15 colon 14.9% | SNB-75 CNS 104% | SNB-19 CNS 66.7% | U251 CNS 52.2% | UACC-62 melanoma 77.7% | SK-MEL-28 melanoma 88.3%
active: HT29 colon 9.46% | SK-MEL-5 melanoma -100% | LOX IMVI melanoma -77.8%

O=C(COc1ccc(NC(=O)Nc2ccc(Cl)cc2)cc1)N=Nc1c(O)[nH]c2ccc([N+](=O)[O-])cc12
inactive: HCT-15 colon 94.1% | HT29 colon 34.8% | SNB-75 CNS 29.9% | SNB-19 CNS 19.1% | UACC-62 melanoma 11.3% | LOX IMVI melanoma 13.9%
active: U251 CNS -67.6%

CC(=O)C1=C(C)NC(SCC(=O)Nc2ccc(S(=O)(=O)Nc3cc(C)on3)cc2)=NC1c1ccccc1 (centres undefined)
inactive: HCT-15 colon 96.3% | HT29 colon 110% | SNB-75 CNS 102% | SNB-19 CNS 102% | U251 CNS 103% | SK-MEL-5 melanoma 101% | UACC-62 melanoma 97.1% | LOX IMVI melanoma 92.8% | SK-MEL-28 melanoma 110%

O=C(c1ccc(Cl)cc1)C1[C@H](c2ccc(Br)cc2)[C@@H](c2ccccc2)NC12C(=O)Nc1ccc(Cl)cc12 (some centres undefined)
active: HCT-15 colon -87.6% | HT29 colon -49.4% | SNB-75 CNS -4.86% | SNB-19 CNS -8.73% | U251 CNS -80.8% | SK-MEL-5 melanoma -68.5% | UACC-62 melanoma -87.2% | LOX IMVI melanoma -100% | SK-MEL-28 melanoma -86.9%

C=C1CCC2C3(C)COC(c4ccccc4F)OC3CCC2(C)C1C/C=C1/C(=O)OCC1O (centres undefined)
active: HCT-15 colon -20% | HT29 colon -14.6% | SNB-75 CNS -58.3% | SNB-19 CNS -93.4% | U251 CNS -95.4% | PC-3 prostate -17.5% | UACC-62 melanoma -7.01% | SK-MEL-28 melanoma -66.1%

CN1CCN(Cc2ccc(C(=O)Nc3cccc(Nc4ccc5c(O)cccc5n4)c3)cc2C(F)(F)F)CC1
active: HCT-15 colon -25.4% | HT29 colon -50.8% | SNB-19 CNS -64.3% | U251 CNS -35.3% | SK-MEL-5 melanoma -100% | UACC-62 melanoma -79.9% | LOX IMVI melanoma -100% | SK-MEL-28 melanoma -95%
inactive: SNB-75 CNS 33.1%

COc1cccc2nc(Nc3cccc(NC(=O)c4ccc(CN5CCCN(C)CC5)c(C(F)(F)F)c4)c3)ccc12
active: HCT-15 colon -100% | HT29 colon -72% | SNB-75 CNS -84.5% | SNB-19 CNS -99.3% | U251 CNS -55.6% | SK-MEL-5 melanoma -96.9% | UACC-62 melanoma -74.1% | LOX IMVI melanoma -98.8% | SK-MEL-28 melanoma -100%

COC(=O)C(Cc1ccc(O)c(O)c1)NC(=O)C(CSC/C=C(\C)CCCC(C)CCCC(C)CCCC(C)C)NC(C)=O (centres undefined)
active: U251 CNS 4.85%
inactive: HCT-15 colon 15.5% | HT29 colon 40.5% | SNB-75 CNS 42.8% | SNB-19 CNS 10.8% | SK-MEL-5 melanoma 36.8% | UACC-62 melanoma 13% | LOX IMVI melanoma 19.7% | SK-MEL-28 melanoma 25.1%

CC(=O)c1ccc(NC(=O)NCn2c(=O)[nH]c3ccccc3c2=O)cc1
inactive: HCT-15 colon 101% | HT29 colon 105% | SNB-75 CNS 99.9% | U251 CNS 86.7% | PC-3 prostate 86.9% | SK-MEL-5 melanoma 96.8% | UACC-62 melanoma 81.1% | LOX IMVI melanoma 92.8% | SK-MEL-28 melanoma 103%

CCCn1c(=O)c2[nH]c(-c3ccc(OCc4nc5ccc(C(F)(F)F)cc5[nH]4)cc3)nc2n(CCC)c1=O
active: UACC-62 melanoma 6.48%
inactive: HCT-15 colon 23.1% | HT29 colon 62% | SNB-75 CNS 84.6% | U251 CNS 37.6% | PC-3 prostate 33.2% | SK-MEL-5 melanoma 37.1% | LOX IMVI melanoma 35.5% | SK-MEL-28 melanoma 58.4%

CC(C)CCSc1nc(NC2CC2)c(C#N)c(-c2ccc(C(C)C)cc2)n1
inactive: HCT-15 colon 106% | HT29 colon 108% | SNB-75 CNS 111% | U251 CNS 106% | PC-3 prostate 106% | SK-MEL-5 melanoma 102% | UACC-62 melanoma 98.3% | LOX IMVI melanoma 100% | SK-MEL-28 melanoma 110%

CN1CCN(Cc2ccc(NC(=O)c3cncc(C#Cc4cnc5ccc(N[C@H]6CCOC6)nn45)c3)cc2C(F)(F)F)CC1
active: HCT-15 colon -84.3% | HT29 colon -33.2% | SNB-75 CNS -98% | U251 CNS -79.7% | PC-3 prostate -20.7% | SK-MEL-5 melanoma -100% | UACC-62 melanoma -93.3% | LOX IMVI melanoma -99.1% | SK-MEL-28 melanoma -92.8%

COc1ccc(-c2cc(-c3cc(C(=O)c4ccc(Br)cc4)n4ccc(C)cc34)nc(N)c2C#N)cc1
inactive: HCT-15 colon 89.6% | HT29 colon 77.4% | SNB-75 CNS 108% | U251 CNS 64.7% | PC-3 prostate 89.4% | SK-MEL-5 melanoma 87.5% | UACC-62 melanoma 81.2% | LOX IMVI melanoma 54.6% | SK-MEL-28 melanoma 69.6%

O=C(c1ccc(O)cc1)C1[C@H](c2ccccc2Br)[C@@H](c2ccccc2)NC12C(=O)Nc1ccc(Cl)cc12 (some centres undefined)
inactive: HCT-15 colon 12.3% | SK-MEL-28 melanoma 29.2%
active: HT29 colon -30.4% | SNB-75 CNS 2.75% | U251 CNS -31.9% | PC-3 prostate 2.91% | SK-MEL-5 melanoma -33% | UACC-62 melanoma 6.97% | LOX IMVI melanoma -100%

Nc1n[nH]c2cccc(C#Cc3cccc(NC(=O)Nc4cc(C(F)(F)F)cc(C(F)(F)F)c4)c3)c12
active: HCT-15 colon -81.8% | HT29 colon -49.7% | SNB-75 CNS -0.721% | U251 CNS -78.5% | PC-3 prostate -4.77% | SK-MEL-5 melanoma -100% | UACC-62 melanoma -90.9% | LOX IMVI melanoma -100% | SK-MEL-28 melanoma -88.5%

O=C(Cn1nc(-c2ccccc2)ccc1=O)NNC(=S)NC1CCCCC1
inactive: HCT-15 colon 97.9% | HT29 colon 127% | SNB-75 CNS 96.6% | U251 CNS 102% | PC-3 prostate 96.4% | SK-MEL-5 melanoma 100% | UACC-62 melanoma 96.2% | LOX IMVI melanoma 99% | SK-MEL-28 melanoma 108%

O=c1oc2ccccc2cc1-c1csc(N=Nc2c(O)[nH]c3ccc(Br)cc23)n1
inactive: HCT-15 colon 97% | HT29 colon 109% | SNB-75 CNS 96.1% | U251 CNS 40.4% | PC-3 prostate 89.1% | SK-MEL-5 melanoma 98.1% | UACC-62 melanoma 78.1% | LOX IMVI melanoma 62.8% | SK-MEL-28 melanoma 105%

O=C(CSc1nnc(-c2ccc3nc(-c4ccc(Cl)cc4)[nH]c3c2)o1)Nc1ccc(Br)cc1
active: HCT-15 colon -64.2% | HT29 colon -15.8% | SNB-75 CNS 5.11% | U251 CNS -63.9% | PC-3 prostate 5.11% | SK-MEL-5 melanoma -36.9% | UACC-62 melanoma -90.8% | LOX IMVI melanoma -100% | SK-MEL-28 melanoma -94.4%

CNC(=O)c1cc(-c2ccc(NC(=O)Nc3ccc(C)cc3)cc2)nc2cccnc12
inactive: HCT-15 colon 93.6% | HT29 colon 99.2% | SNB-75 CNS 107% | U251 CNS 101% | PC-3 prostate 87.1% | SK-MEL-5 melanoma 95.4% | UACC-62 melanoma 83.8% | LOX IMVI melanoma 101% | SK-MEL-28 melanoma 118%

CC(=O)Nc1nc(-c2ccc(N3CCN(C)CC3)c(NS(=O)(=O)c3ccc(C(F)(F)F)cc3)c2)cs1
inactive: U251 CNS 23.1% | PC-3 prostate 30.3%
active: HCT-15 colon -67.7% | HT29 colon -18.7% | SNB-75 CNS 1.07% | SK-MEL-5 melanoma 7.11% | UACC-62 melanoma 6.26% | LOX IMVI melanoma -85.4% | SK-MEL-28 melanoma 5.39%

N#Cc1c(-c2ccc(F)cc2)nc(SCc2ccc(F)cc2)nc1N1CCOCC1
inactive: HCT-15 colon 79.9% | HT29 colon 92.9% | U251 CNS 47.1% | PC-3 prostate 71.6% | SK-MEL-5 melanoma 74.3% | UACC-62 melanoma 69.3% | LOX IMVI melanoma 76.4% | SK-MEL-28 melanoma 85.8%
active: SNB-75 CNS -17.5%

O=C(Nc1ccc(F)c(Cl)c1)c1cc(-c2ccc(F)cc2F)ccc1O
active: HCT-15 colon -18.7% | SNB-75 CNS -20.9% | PC-3 prostate 1.28% | SK-MEL-5 melanoma -90.6% | UACC-62 melanoma -54.6% | LOX IMVI melanoma -57.2% | SK-MEL-28 melanoma -16.2%
inactive: HT29 colon 26.8% | U251 CNS 11.5%

COc1ccc2cc([C@H](C)C(=O)NCc3ccccc3)ccc2c1
inactive: HCT-15 colon 29.1% | SNB-19 CNS 31.7% | U251 CNS 25% | PC-3 prostate 49.5% | SK-MEL-5 melanoma 18.7% | UACC-62 melanoma 22.1% | LOX IMVI melanoma 43%
active: HT29 colon 5.25%

CN1CCN(c2ccc(Nc3nc(N4CCN(S(=O)(=O)c5ccc(Cl)cc5)CC4)c4sccc4n3)cc2)CC1
inactive: SNB-75 CNS 67.1% | PC-3 prostate 28.5%
active: HCT-15 colon -78.6% | HT29 colon -51.3% | U251 CNS -85.2% | SK-MEL-5 melanoma -100% | UACC-62 melanoma -90.3% | LOX IMVI melanoma -90.1% | SK-MEL-28 melanoma -98.6%

CCCn1c(=O)c2[nH]c(-c3ccc(OCc4nc5ccc(C#N)cc5[nH]4)cc3)nc2n(CCC)c1=O
inactive: HCT-15 colon 84.7% | HT29 colon 88.5% | SNB-75 CNS 84.9% | U251 CNS 70.6% | PC-3 prostate 55.4% | SK-MEL-5 melanoma 83.4% | UACC-62 melanoma 49.2% | LOX IMVI melanoma 46.5% | SK-MEL-28 melanoma 90.8%
